Values without a mark were called inactive.
Experiments:
Test in all cases: log2 ratio of Biotin-Ahx-Ub-VS probe labelling (fragment/DMSO); higher = less target engagement (more negative = stronger competition), active = hit call of the paper (q ≤ 0.05, log2 ratio ≤ -1)
Details in all cases: compound concentration: 200 uM; treatment time: 3 h
[1] = biological target: T1, OTUD6B (UniProt Q8N6M0)
T1 sequence (whole entry): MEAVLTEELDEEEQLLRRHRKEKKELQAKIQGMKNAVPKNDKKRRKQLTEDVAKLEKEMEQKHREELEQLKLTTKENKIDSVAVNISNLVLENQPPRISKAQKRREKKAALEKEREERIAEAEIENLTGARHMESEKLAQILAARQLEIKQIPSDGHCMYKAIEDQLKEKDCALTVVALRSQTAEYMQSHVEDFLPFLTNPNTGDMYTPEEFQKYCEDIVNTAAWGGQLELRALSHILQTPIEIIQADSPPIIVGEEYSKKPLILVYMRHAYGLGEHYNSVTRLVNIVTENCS
In short: (§1)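 Values give the average log2 ratio of fragment to vehicle, assessed by unpaired t-test on global-median-normalised Spectronaut label-free quantities. Proteins needed ≥2 unique peptides. HEK293T lysate (495 µg per sample) was treated in triplicate with fragment at 200 µM or vehicle for 3 h and then with Biotin-Ahx-Ub-VS at 0.5 µM final for 1 h. Labelled DUBs were NeutrAvidin-enriched, digested and run by diaPASEF LC-MS/MS.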

[2] = biological target: T2, OTUD7B (UniProt Q6GQQ9)
T2 sequence (whole entry): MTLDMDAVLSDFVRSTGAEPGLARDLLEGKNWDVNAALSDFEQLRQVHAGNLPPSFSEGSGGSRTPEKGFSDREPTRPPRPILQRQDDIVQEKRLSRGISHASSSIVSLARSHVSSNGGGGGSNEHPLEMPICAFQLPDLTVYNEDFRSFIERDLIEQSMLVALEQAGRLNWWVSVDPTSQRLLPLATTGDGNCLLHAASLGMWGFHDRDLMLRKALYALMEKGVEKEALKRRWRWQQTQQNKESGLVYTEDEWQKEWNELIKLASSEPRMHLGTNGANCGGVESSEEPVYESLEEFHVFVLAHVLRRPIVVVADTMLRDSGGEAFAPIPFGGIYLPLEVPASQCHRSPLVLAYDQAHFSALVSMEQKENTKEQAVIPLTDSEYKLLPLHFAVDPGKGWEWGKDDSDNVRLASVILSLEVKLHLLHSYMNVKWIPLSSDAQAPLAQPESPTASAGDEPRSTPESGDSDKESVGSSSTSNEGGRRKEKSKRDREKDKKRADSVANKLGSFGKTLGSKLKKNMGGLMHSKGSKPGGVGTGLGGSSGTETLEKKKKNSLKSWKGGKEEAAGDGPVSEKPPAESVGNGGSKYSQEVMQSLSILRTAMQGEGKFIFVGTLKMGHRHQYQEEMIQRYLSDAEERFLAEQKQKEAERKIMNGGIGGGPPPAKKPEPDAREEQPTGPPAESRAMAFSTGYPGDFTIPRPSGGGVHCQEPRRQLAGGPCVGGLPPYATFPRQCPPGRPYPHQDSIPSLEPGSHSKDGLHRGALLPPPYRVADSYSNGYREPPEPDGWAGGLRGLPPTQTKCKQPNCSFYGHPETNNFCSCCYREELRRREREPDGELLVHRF
In short: as §1

[3] = biological target: PRPF8 (UniProt Q6P2Q9)
In short: as §1

[4] = biological target: T3, PSMD7 (UniProt P51665)
T3 sequence (whole entry): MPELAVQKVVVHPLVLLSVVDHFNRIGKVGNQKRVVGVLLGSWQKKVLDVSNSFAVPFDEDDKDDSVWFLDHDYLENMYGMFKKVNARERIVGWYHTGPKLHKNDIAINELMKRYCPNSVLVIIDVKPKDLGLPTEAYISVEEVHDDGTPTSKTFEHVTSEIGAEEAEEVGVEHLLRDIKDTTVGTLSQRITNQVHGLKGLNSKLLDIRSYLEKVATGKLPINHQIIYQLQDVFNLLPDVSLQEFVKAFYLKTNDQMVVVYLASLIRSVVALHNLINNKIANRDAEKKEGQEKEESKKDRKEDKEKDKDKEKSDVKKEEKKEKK
In short: as §1

[5] = biological target: UCHL1 (UniProt P09936)
UCHL1, sequence (P09936 whole entry, looked up): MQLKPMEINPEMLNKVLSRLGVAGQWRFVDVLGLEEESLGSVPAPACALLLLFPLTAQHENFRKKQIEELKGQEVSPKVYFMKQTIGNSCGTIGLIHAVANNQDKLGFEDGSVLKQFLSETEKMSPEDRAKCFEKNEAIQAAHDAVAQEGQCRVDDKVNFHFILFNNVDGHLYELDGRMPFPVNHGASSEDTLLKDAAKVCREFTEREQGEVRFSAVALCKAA
In short: as §1

[6] = biological target: T4, UCHL3 (UniProt P15374)
T4 sequence (whole entry): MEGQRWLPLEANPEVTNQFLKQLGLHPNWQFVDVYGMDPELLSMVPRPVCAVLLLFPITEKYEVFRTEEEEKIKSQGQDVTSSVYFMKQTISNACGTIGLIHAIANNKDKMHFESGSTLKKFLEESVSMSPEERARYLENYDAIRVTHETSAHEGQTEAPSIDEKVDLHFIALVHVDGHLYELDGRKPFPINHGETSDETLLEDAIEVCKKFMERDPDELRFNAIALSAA
In short: as §1

[7] = biological target: T5, UCHL5 (UniProt Q9Y5K5)
T5 sequence (whole entry): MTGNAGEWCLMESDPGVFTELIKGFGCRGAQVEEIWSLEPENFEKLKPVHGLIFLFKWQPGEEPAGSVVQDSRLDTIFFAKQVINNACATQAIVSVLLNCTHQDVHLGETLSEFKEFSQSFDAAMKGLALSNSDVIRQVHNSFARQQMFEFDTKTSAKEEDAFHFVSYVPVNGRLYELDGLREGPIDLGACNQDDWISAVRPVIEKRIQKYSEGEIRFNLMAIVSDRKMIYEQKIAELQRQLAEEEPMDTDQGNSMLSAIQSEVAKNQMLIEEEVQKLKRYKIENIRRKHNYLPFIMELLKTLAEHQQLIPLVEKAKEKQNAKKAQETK
In short: as §1

[8] = biological target: USP10 (UniProt Q14694)
USP10, sequence (Q14694 whole entry): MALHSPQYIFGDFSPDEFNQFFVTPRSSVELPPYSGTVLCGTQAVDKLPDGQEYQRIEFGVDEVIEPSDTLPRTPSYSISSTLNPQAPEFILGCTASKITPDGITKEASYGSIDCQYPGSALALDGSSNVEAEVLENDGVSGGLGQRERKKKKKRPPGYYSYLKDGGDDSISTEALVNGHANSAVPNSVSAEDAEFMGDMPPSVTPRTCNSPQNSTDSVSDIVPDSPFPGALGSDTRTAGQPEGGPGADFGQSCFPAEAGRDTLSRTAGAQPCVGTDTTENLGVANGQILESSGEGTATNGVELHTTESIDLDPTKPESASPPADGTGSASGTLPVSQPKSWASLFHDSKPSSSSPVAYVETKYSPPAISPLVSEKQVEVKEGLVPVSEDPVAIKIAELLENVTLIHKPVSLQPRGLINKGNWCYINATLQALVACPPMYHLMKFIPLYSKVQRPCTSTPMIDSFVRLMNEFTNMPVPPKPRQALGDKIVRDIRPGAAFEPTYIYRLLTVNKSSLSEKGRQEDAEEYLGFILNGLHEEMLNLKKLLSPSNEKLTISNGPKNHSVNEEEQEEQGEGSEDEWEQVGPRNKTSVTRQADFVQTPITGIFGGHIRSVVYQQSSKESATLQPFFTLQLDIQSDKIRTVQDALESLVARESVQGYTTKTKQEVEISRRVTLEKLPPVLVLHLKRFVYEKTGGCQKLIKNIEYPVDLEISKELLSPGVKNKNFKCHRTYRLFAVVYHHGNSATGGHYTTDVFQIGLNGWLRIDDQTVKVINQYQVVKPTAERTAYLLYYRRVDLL
In short: as §1

[9] = biological target: T6, USP15 (UniProt Q9Y4E8)
T6 sequence (whole entry): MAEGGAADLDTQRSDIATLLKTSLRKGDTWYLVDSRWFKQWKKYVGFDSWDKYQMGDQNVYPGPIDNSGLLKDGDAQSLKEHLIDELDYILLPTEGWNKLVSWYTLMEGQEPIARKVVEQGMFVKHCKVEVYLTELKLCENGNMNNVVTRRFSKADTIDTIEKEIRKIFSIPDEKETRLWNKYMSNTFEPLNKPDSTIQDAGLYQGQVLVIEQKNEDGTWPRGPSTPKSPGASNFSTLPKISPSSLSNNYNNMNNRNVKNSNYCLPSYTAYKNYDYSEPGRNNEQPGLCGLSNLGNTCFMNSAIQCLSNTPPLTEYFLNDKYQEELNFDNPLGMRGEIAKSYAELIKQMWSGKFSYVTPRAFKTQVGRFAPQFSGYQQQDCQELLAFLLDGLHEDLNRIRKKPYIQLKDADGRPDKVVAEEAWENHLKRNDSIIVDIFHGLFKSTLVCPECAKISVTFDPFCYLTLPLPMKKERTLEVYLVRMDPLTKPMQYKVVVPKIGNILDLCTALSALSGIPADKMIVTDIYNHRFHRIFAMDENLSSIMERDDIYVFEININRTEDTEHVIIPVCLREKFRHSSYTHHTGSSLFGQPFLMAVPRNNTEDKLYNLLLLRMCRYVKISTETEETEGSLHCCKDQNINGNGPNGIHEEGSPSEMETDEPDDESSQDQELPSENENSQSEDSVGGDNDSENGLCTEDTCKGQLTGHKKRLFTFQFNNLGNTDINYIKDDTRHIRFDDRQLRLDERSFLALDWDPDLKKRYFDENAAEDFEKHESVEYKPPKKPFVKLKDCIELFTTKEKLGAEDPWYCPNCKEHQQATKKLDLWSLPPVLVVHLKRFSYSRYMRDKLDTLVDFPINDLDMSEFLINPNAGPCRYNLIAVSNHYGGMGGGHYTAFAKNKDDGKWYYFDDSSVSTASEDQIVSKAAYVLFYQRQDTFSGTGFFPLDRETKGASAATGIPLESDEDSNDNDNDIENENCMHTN
In short: as §1

[10] = biological target: USP16 (UniProt Q9Y5T5)
USP16, sequence (Q9Y5T5 whole entry, looked up): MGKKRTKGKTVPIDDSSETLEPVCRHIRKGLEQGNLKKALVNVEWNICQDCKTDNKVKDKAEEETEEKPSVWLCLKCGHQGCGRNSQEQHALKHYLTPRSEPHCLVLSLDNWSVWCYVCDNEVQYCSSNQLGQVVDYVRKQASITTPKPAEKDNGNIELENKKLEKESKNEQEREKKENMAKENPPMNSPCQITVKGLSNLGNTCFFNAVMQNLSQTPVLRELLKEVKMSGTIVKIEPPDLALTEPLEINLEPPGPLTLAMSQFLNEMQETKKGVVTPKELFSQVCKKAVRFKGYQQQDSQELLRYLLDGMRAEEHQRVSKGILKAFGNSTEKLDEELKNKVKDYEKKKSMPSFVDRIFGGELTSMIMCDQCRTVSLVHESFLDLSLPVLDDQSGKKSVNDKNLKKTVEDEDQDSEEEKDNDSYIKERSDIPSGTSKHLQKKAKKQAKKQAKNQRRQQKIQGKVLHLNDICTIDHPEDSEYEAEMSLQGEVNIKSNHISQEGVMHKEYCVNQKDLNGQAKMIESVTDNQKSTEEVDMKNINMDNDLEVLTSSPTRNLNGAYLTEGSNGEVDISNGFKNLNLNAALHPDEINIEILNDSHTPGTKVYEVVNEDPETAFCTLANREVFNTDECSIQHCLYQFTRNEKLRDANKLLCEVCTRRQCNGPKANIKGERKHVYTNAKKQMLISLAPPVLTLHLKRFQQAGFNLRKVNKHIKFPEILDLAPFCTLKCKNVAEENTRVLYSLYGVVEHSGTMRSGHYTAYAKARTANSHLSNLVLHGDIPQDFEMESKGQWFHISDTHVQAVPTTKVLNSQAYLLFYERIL
In short: as §1

**Q.** `CNC(=O)C1(NC(=O)CCl)CCCCC1` was tested. Which “log2 ratio of Biotin-Ahx-Ub-VS probe labelling” value (from here on “log2 ratio”) [1] did it give?
**A.** -0.206

**Q.** What about the “log2 ratio” value [2] of the same molecule?
**A.** -0.687

**Q.** And the “log2 ratio” value [3]?
**A.** -0.213

**Q.** What about the “log2 ratio” value [4] of the same molecule?
**A.** -0.128

**Q.** What about the “log2 ratio” value [5] of the same molecule?
**A.** -1.81 (active)

**Q.** And the “log2 ratio” value [6]?
**A.** 0.248

**Q.** And the “log2 ratio” value [7]?
**A.** -0.358

**Q.** What about the “log2 ratio” value [8] of the same molecule?
**A.** -0.0869

**Q.** What about the “log2 ratio” value [9] of the same molecule?
**A.** 0.0503

**Q.** What about the “log2 ratio” value [10] of the same molecule?
**A.** 0.154

From the supplement of paper PMC11732987, “Enantioselective OTUD7B fragment discovery through chemoproteomics screening and high-throughput optimisation” (Communications Chemistry, 2025)
